According to PubChem BioAssay AID1063 (University of Pittsburgh Molecular Library Screening Center, 2008):
Hit rate of the full screen: of about 200,000 compounds, about 18,000 (9%) were called active. The sample holds actives, similar compounds and a random draw of the others, so the mix is not that of the screen. Values without a mark were called inactive. No stated cut-off is given here; in the data, active means inhibition above about 50%; inactive means the rest.

assay: antileishmanial activity against promastigotes – primary screen (AID 1063); conditions: Leishmania major promastigotes, resazurin fluorescence viability; at 10 µM; hits give high values;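 further: promastigotes grown with compound for 44 hours at 28 °C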

Q: Which inhibition does the source give for `CCC(C(=O)Nc1ccc2c(c1)OCCO2)c1ccccc1` (stereo not given) here?
A: 4.21%

Q: With `COc1ccc(CCNC(=O)C(=O)NCc2ccccc2C)cc1OC` as the molecule, how does the inhibition read?
A: -0.59%

Q: With `CCC(C)N(C)C1CCN(C(=S)Nc2ccc(OC)cc2)CC1` (stereo not given) as the molecule, how does the inhibition read?
A: 34.2%

Q: With `[O-][n+]1c2c(nn1-c1ccc(Cl)c(Cl)c1)-c1nonc1CC2` as the molecule, how does the inhibition read?
A: 13.6%

Q: With `Cn1cc(CN2CCCCC2c2ccccn2)c(-c2ccc3c(c2)OCCO3)n1` (stereo not given) as the molecule, how does the inhibition read?
A: -2.73%

Q: For `COc1ccc(C2C(C(=O)Nc3ccccc3OC)=C(C)Nc3nnnn32)c(OC)c1` (stereo not given), which inhibition is on record?
A: 15.1%

Q: For `CCN(CC(=O)NCc1cccs1)C(=O)c1ccccc1F`, which inhibition is on record?
A: 35%

Q: With `Cc1ccc(Cl)cc1NC(=O)c1ccccn1` as the molecule, how does the inhibition read?
A: -2.2%

Q: Which inhibition does the source give for `O=Cc1cn(Cc2ccccc2)nc1-c1cccnc1` here?
A: -1.93%

Q: For `Fc1ccccc1/C=C1\CCCC2=C1Nc1ncnn1C2c1ccccc1F` (stereo not given), which inhibition is on record?
A: 98.9% (active)

Q: With `CC(O)CNCCOc1cccc(Oc2ccccc2)c1` (stereo not given) as the molecule, how does the inhibition read?
A: 95.9% (active)

Q: With `Cc1ccc(NC(=O)CN2CCc3ccccc3C2)cc1` as the molecule, how does the inhibition read?
A: -2.33%

Q: With `COc1ccc(Nc2ncc(F)c(N3CCOCC3)n2)cc1` as the molecule, how does the inhibition read?
A: 19.7%

Q: With `Fc1cc(F)c2nc(Nc3nc4c(F)cccc4s3)sc2c1` as the molecule, how does the inhibition read?
A: 64.3% (active)

Q: With `O=C(Nc1ccc2c(c1)CCC2)c1ccc(Br)s1` as the molecule, how does the inhibition read?
A: 14.6%

Q: For `COc1ncnc2sc3c(c12)CCCC3`, which inhibition is on record?
A: -1.31%

Q: With `COc1ccc(NC(=S)SC)cc1OC` as the molecule, how does the inhibition read?
A: 80.4% (active)

Q: With `CCn1c(=S)[nH]c2sc3c(c2c1=O)CCCCC3` as the molecule, how does the inhibition read?
A: -4.76%

Q: Which inhibition does the source give for `CCOc1ccc(C2c3[nH]c4ccccc4c3CCN2Cc2cn(CC)nc2C)cc1` (stereo not given) here?
A: 64.3% (active)

Q: Which inhibition does the source give for `O=C(c1ccc(S(=O)(=O)c2ccccc2)cc1)N1CCCCCC1` here?
A: 55.1% (active)

Q: Which inhibition does the source give for `OC(COc1ccc2c(c1)CCC2)CN1CCN(c2cccc(Cl)c2)CC1` (stereo not given) here?
A: 98.7% (active)

Q: For `O=C(Nc1ccc(F)cc1)C1CCN(C(=O)c2ccc([N+](=O)[O-])cc2)CC1`, which inhibition is on record?
A: 5.08%

Q: Which inhibition does the source give for `COC(=O)C1=C(C)N(C)C(=O)NC1c1ccc([N+](=O)[O-])o1` (stereo not given) here?
A: 15.2%

Q: For `O=C(NCc1ccc(Cl)cc1)NCc1ccc(Cl)cc1`, which inhibition is on record?
A: -7.12%

Q: With `COc1ccc(C(=O)Nc2ccc(-n3nncc3C(C)(C)C)cc2)cc1` as the molecule, how does the inhibition read?
A: -0.36%

Q: For `CCOC(=O)NC(=O)/C(C#N)=C\c1ccccc1`, which inhibition is on record?
A: -7%

Q: For `COc1ccccc1NC(=S)NC(=O)C(C)C`, which inhibition is on record?
A: -0.07%

Q: With `CCC1SC(CC)C(=O)N(CC(=O)NC2CCCCC2)C1=O` (stereo not given) as the molecule, how does the inhibition read?
A: -5.41%

Q: Which inhibition does the source give for `Cc1ccc(-n2c(O)c(C=Nc3ccc(S(=O)(=O)Nc4ncccn4)cc3)c3ccccc3c2=O)cc1C` here?
A: -5.1%

Q: For `Cc1cc(OCCCC(=O)NCCN2C(=O)S/C(=C\c3cccnc3)C2=O)ccc1Cl`, which inhibition is on record?
A: 42.1%
